From PubChem BioAssay (NCATS)
Several values for one entry are separate records, joined by “and”; a condition that tells them apart may be missing. Equal entries are not always repeated. Activity calls are given as the source filed them. Calls come from the whole dose curve; as a rule, active = well fitted activation curve with a large enough effect; inconclusive = small, poorly fitted or top-dose-only effect; inactive = flat fitted curve, though single readings scatter.

target: Peroxisome proliferator-activated receptor alpha (Homo sapiens) (UniProt Q07869); assay: qHTS assay for small molecule agonists of the peroxisome proliferator-activated receptor alpha (PPARalpha) signaling pathway (AID 651778); settings: PathHunter PPARalpha complementation, chemiluminescence, 6 h; stronger effect = higher value; note: % of control where 0% means no effect
Sequence (Q07869 whole entry, looked up): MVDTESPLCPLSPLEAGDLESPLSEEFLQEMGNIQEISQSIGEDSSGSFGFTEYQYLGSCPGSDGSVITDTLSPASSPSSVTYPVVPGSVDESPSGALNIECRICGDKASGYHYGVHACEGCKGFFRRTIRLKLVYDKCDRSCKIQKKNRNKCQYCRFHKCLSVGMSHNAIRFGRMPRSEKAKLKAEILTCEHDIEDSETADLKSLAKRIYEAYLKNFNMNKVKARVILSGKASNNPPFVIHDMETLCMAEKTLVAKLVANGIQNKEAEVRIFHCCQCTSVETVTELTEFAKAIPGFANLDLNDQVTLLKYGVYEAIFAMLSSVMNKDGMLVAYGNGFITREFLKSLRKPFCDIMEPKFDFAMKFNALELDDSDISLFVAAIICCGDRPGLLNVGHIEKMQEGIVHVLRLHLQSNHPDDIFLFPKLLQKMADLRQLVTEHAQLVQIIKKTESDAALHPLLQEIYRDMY
From the text: National Center for Advancing Translational Sciences [NCATS]
NIH Chemical Genomics Center [NCGC]
U.S. Environmental Protection Agency [EPA]
National Institutes of Environmental Health Sciences [NIEHS]
National Toxicology Program [NTP]
The Peroxisome proliferator-activated receptors (PPARs) are lipid-activated transcription factors of the nuclear receptor superfamily with three distinct subtypes (alpha, garmma and beta/delta). All these subtypes heterodimerize with retinoid X receptor and have different physiological functions. PPARalpha is highly expressed in tissues with high rates of mitochondrial fatty acid oxidation, such as liver, heart, muscle, kidney and cells of the arterial wall. PPARalpha is a major regulator of lipid metabolism and energy homeostasis.
A cell based assay was used to identify activators of PPARalpha. The assay detects binding of a ligand to PPARalpha leading to its activation, translocation and complementation thus forming a functional enzyme capable of hydrolyzing the substrate molecule and generating chemiluminescent signal.
2,000 cells in 6 uL/well were dispensed into white wall/solid bottom 1536-well plates using a Multidrop Combi (Thermo Scientific) dispenser. After incubation 37 C and 5% CO2 overnight, 23 nL compound or DMSO only were transferred by a pin tool. The plates were incubated for 6 hr at 37 C and 5% CO2. 3 ul PathHunter detection reagent (Discoverx) was then added to each well and following 60 min incubation at room temperature, chemiluminescence was quantified on a ViewLux CCD-based plate reader.

Row | Compound | max response
1 | CC(C)N=C=NC(C)C | -2.65% (inactive)
2 | O=[N+]([O-])c1ccc2nc[nH]c2c1 | -4.28% (inactive)
3 | O=C(O)c1ccccc1[N+](=O)[O-] | -2.24% (inactive)
4 | CC1=C(/C=C/C(C)=C/C=C/C(C)=C\C=O)C(C)(C)CCC1 | 1.33% (inactive)
5 | O=C1OC(=O)c2c(Br)c(Br)c(Br)c(Br)c21 | 0.713% (inactive) and 0.326% (inactive)
6 | Nc1ccc(F)cc1F | 7.65% (inactive)
7 | Cc1cccc2sc(N)nc12 | -1.18% (inactive)
8 | Nc1cc(Cl)c(N)c(Cl)c1 | 1.23% (inactive) and -1.85% (inactive)
9 | CC(=O)Nc1ccccc1C | -1.36% (inactive)
10 | Cc1cccc(C)c1[N+](=O)[O-] | 0.937% (inactive) and 0.387% (inactive)
11 | O=C(O)c1ccccc1Cl | -0.83% (inactive)
12 | Clc1cc(Cl)cc(Cl)c1 | 0.786% (inactive)
13 | N#Cc1ccccc1 | -0.81% (inactive)
14 | CCc1ccccc1O | -2.08% (inactive)
15 | CCC(C)(C)C | -1.79% (inactive)
16 | C1CCCC1 | 5.92% (inactive)
17 | CC(=C/C=C/C(C)=C/C=C/C=C(C)/C=C/C=C(C)/C=C/C(=O)O)/C=C/C(=O)O | 2.34% (inactive)
18 | c1ccc2[nH]cnc2c1 | -1.28% (inactive)
19 | CC(=O)c1ccccc1[N+](=O)[O-] | -1% (inactive)
20 | CC(=O)OCCC(C)C | -9.14% (inactive)

Row | Compound | max response
21 | COc1ccccc1[N+](=O)[O-] | -1.42% (inactive) and -1.21% (inactive)
22 | C=C(C)C(=O)OCC(C)O (stereo not given) | -1.16% (inactive)
23 | CCOC(C)(C)C | -4.96% (inactive)
24 | O=C(O)c1ccccc1C(=O)O | 0.653% (inactive)
25 | CCC1CO1 (stereo not given) | -1.3% (inactive)
26 | CCCCCNCCCCC | -4.45% (inactive) and 0.112% (inactive)
27 | CCCCC(CC)C(=O)O (stereo not given) | -2.43% (inactive)
28 | CNc1ccccc1 | -7.07% (inactive)
29 | Oc1cccc(Nc2ccccc2)c1 | -0.0901% (inactive)
30 | CC(C)(C)OC=O | -0.442% (inactive)
31 | CC(=O)c1cc(C)oc1C | -8.47% (inactive)
32 | CCNc1cc(O)ccc1C | -6.44% (inactive)
33 | OC/C(Br)=C(\Br)CO | -6.37% (inactive)
34 | CCN(Cc1ccccc1)c1ccccc1 | 3.08% (inactive)
35 | Cc1cccc([N+](=O)[O-])c1C(=O)O | 4.5% (inactive)
36 | Cc1cccc2cccnc12 | 3.59% (inactive)
37 | Cc1ccc2oc(=O)ccc2c1 | 7.89% (inactive) and -0.114% (inactive)
38 | COc1cccc(N)c1 | -3.67% (inactive)
39 | CC(CCl)OC(C)CCl (stereo not given) | 4.09% (inactive)
40 | CSCCC=O | 13.7% (inactive)
